# ± gives the standard deviation of the averaged measurements. Whole data set: some 25,000 sequences, median “ln(normalized median fluorescence intensity)” near 8.9, cut for the highest 2% near 10. Only a selection was taken, and the highest values are over-represented in it overall.
# System: PfAP2-LT AP2 domain (GST-tagged)
# Assay: gcPBM binding intensity (ln(normalized median fluorescence intensity)); higher = stronger DNA binding
# In short: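 DNA-binding domains from P. falciparum, fused to GST and produced in E. coli, were put on an Agilent 4 × 180k double-stranded probe array for 1 h in 1× PBS holding 1% milk, 0.2 mg/ml BSA, 0.5% salmon testes DNA and 0.03% Triton X-100. Probes were primer-extended, 36 bp long and drawn from intergenic genomic regions, with negative controls included. After Alexa488 anti-GST antibody detection and a 488 nm scan, binding intensity was set as the highest Masliner-normalised natural-log median intensity across replicate spots of either probe orientation.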
row,Sequence,gcPBM binding intensity (ln)
1,AAAAAAAAAAAAAAAACACACACAACACCCATACCT [CACACA_site9208],9.92 ± 0.14
2,TACTTGTTATTAACATGTACAAAAAAAAAAAAAATT [XGTACX_site1338],8.46 ± 0.42
3,TATAATATAAGGATCACACACAAACACCCATATATA [CACACA_site4468],9.56 ± 0.18
4,GTAAAAAAAGAGCACACACACAAAAACACCCACAAA [CACACA_site1292],10.3 ± 0.23
5,AGGCACGTGTTATATACACACATAATCAAATAAACT [CACACA_site7852],9.36 ± 0.38
6,CACACGCACAGACACACACACACATATAAATATGTA [CACACA_site6300],9.89 ± 0.37
7,TTTTTTTTGGAATTCACACAAATATAACATGGGTAT [CACACA_site5185],8.7 ± 0.38
8,TTTATTTATTAATACACACACACACGCCCACAAAAT [CACACA_site6253],9.995 ± 0.05
9,AAATATTATGTGGCAAGTACATAAAGAAAATGCTTA [XGTACX_site3356],8.89 ± 0.56
10,ATTCTTAAATGTGGTTGTACATATTATCACCTTTAA [XGTACX_site8188],8.75 ± 0.42
11,TTATTGCGCACAATTTGTACATATATATATATAGAA [XGTACX_site7573],8.84 ± 0.4
12,AACATATATAAATACACACACATATATATATGAAAT [CACACA_site4312],9.51 ± 0.26
13,TAATATAAAGAAAAGGAACACACAAATATATATATA [CACACA_site8049],9.04 ± 0.38
14,CAACATATGCATATGTGTACATATTTTATTTTCAAC [XGTACX_site2237],8.82 ± 0.42
15,AAAAAAACACACACATATATATATATATATATATAT [GTGCAC_negctrl_site498],10.2 ± 0.16
16,AAAAAAAAAAAAAAAACACACACATACACCCAAAAA [CACACA_site7910],9.78 ± 0.23
17,TGTAATAAAATAATTAGTACACATATATGTATATTT [XGTACX_site5896],8.72 ± 0.33
18,TATAAAAAATAAAATACACACACATATATATATATA [CACACA_site8365],9.74 ± 0.28
19,CATATACACGAACACACACACACACGCACAAAAAAA [CACACA_site6376],10.1 ± 0.24
20,TATTTATTTAAAGGCACACATATTTTTATACTTTCT [CACACA_site3163],8.79 ± 0.49
21,AAAAAAAAAAAAAACACACACAACACCCATACCTTA [CACACA_site3621],9.79 ± 0.057
22,GAAAAGCATAGATGCACACATATATATATATATATA [CACACA_site2169],10.18 ± 0.014
23,AATATACAAATTACAAGTACAAATCAATATTATATG [XGTACX_site7521],8.9 ± 0.42
24,TTATATTCTTTTCTCTTTCTACTTTTTTTTTTTTTT [XGTACX_negctrl_site317],8.45 ± 0.69
25,TAAAAAGGAAGACACACACACACATATATAAATATA [CACACA_site7657],10.2 ± 0.34
26,TTTTTTTAATGATATTGTACATTAATAAAAAATATG [XGTACX_site1719],8.12 ± 0.59
27,TATATATATAGACACACACACATATAAATAAATAAA [CACACA_site444],9.56 ± 0.34

# Source: the supplement of paper PMC11417369
